Assay results published in PubChem BioAssay (EPA / NIEHS).
Several values for one entry are separate records, joined by “and”; a condition that tells them apart may be missing. Equal values may be shown once. Activity calls are given as the source filed them. The calls were made as follows: active = hit-call score of the fitted dose curve at least 0.9, where 1 is the maximum; inactive = score below 0.9.

What follows are molecules tested on E-selectin (Homo sapiens) (UniProt P16581) (assay: BSK_3C_Eselectin: BioMAP Diversity Plus: 3C Assay for Eselectin Biomarker Activity (AID 2283015)). Settings: primary human endothelial cells (HUVEC); actives raise or lower the signal.
E-selectin (Homo sapiens), sequence (P16581 whole entry, looked up): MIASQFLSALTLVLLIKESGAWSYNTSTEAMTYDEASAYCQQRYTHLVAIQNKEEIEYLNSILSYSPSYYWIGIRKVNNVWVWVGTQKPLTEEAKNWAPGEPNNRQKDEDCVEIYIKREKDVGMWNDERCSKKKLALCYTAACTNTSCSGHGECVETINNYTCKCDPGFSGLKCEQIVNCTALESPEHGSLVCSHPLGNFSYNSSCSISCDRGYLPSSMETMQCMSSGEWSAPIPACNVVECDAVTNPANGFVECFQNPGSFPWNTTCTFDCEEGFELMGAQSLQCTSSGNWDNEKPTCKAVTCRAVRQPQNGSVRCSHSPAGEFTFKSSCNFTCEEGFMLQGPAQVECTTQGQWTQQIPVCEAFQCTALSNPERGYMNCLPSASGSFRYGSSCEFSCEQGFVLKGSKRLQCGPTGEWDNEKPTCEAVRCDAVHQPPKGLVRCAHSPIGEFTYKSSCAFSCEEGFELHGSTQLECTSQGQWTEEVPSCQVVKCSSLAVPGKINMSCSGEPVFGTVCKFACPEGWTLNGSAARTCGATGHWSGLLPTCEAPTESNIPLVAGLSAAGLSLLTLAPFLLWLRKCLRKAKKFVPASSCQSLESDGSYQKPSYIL
Protocol: BSK_3C is a cell-based, multiplexed-readout assay that uses umbilical vein endothelium, a human vascular primary cell, with measurements taken at 24 hours after chemical dosing in a 96-well plate.BSK_3C_Eselectin is an assay component measured in the BSK_3C assay. It measures E-selectin antibody related to regulation of gene expression using ELISA technology.Data from the assay component BSK_3C_Eselectin was analyzed into 1 assay endpoint. This assay endpoint, BSK_3C_Eselectin, was analyzed with bidirectional fitting relative to DMSO as the negative control and baseline of activity. Using a type of binding reporter, gain or loss-of-signal activity can be used to understand changes in the signaling as they relate to the gene SELE. Furthermore, this assay endpoint can be referred to as a primary readout, because this assay has produced multiple assay endpoints where this one serves a signaling function. To generalize the intended target to other relatable targets, this assay endpoint is annotated to the cell adhesion molecules intended target family, where the subfamily is selectins.
The levels of cell surface (or secreted, indicated by the prefix "s") biomarker endpoints were measured by ELISA. Overt cytotoxicity to cells in confluent adherent cultures (all systems other than the BT system) was assessed by measuring total protein levels using sulforhodamine B (SRB) staining in parallel cultures at the time of biomarker measurements, indicated as SRB endpoints. For proliferation assays for adherent cell types, individual cell types are cultured at sub-confluence and relative cell numbers quantified by SRB staining at time points optimized for each system (48 h: 3C and CASM3C systems; 72 h: BT and HDF3CGF systems; 96 h: SAg system). SRB was performed by staining cells with 0.1% SRB after fixation with 10% TCA and reading wells at 560 nm.Viability and proliferation of PBMC (T cells) was quantified by Alamar Blue reduction for the SAg and BT systems. For PBMC viability (referred to as PBMC Cytotoxicity within the assay endpoint names), cells were plated (75,000/well in a 96-well plate) and then chemical samples added for 1 h before addition of activators, SEB and TSST-1 (20 ng/mL final concentration each). Cells were incubated for 90 h. Then, Alamar Blue (20 uL/well) (Invitrogen, Cat DAL1100) was added for 6 h, and the plates were read with a fluorescence microplate reader at 546/580 nm (excitation/emission). For PBMC proliferation, cells were plated and activated as above but incubated for only 16 h prior to addition of Alamar Blue. Plates were read after 6 h.
In the case of `O=C(O)C(F)(F)OC(F)(F)C(F)(F)OC(F)(F)C(=O)O`, the outcome is reported as “inactive”. For `COC(=O)C(F)(F)C(F)(F)OC(F)(C(F)(F)F)C(F)(F)OC(F)=C(F)F` (stereo not given), the outcome was “inactive”. For `CCCCC(CC)COP(=O)(Oc1ccccc1)Oc1ccccc1` (stereo not given), the AC50 was 6.53 µM (active). With `c1ccc2c(c1)Nc1ccccc1S2` the outcome was “inactive”. `ClC(Cl)=C(c1ccc(Cl)cc1)c1ccccc1Cl` was tested, and the AC50 was 20 µM (active). With `O=C(O)C1C(C(=O)O)C2(Cl)C(Cl)=C(Cl)C1(Cl)C2(Cl)Cl` (stereo not given) the outcome was “inactive”. With `CC(Cl)(Cl)C(=O)O` the outcome was “inactive”. In the case of `CCCCN(CCCC)N=O`, the outcome is reported as “inactive”. With `CCOP(=S)(NC(C)C)Oc1ccccc1C(=O)OC(C)C` (stereo not given) the AC50 was 20 µM (active). With `O=[N+]([O-])c1ccccc1` the outcome was “inactive”. `CCOc1ccc(C(C)(C)COCc2cccc(Oc3ccccc3)c2)cc1` was tested, and the outcome was “inactive”. For `O=P(Oc1ccccc1)(Oc1ccccc1)Oc1ccccc1`, the outcome was “inactive”. For `CCCCC(CC)COC(=O)c1c(Br)c(Br)c(Br)c(Br)c1C(=O)OCC(CC)CCCC` (stereo not given), the outcome was “inactive”. `ClC(Cl)(Cl)c1ccccc1` was tested, and the outcome was “inactive”. `CC(O)C(F)(F)C(F)(F)F` (stereo not given) was tested, and the outcome was “inactive”. `Nc1ccc2ccccc2c1` was tested, and the outcome was “inactive”. For `CCOP(=S)(OCC)SCS(=O)(=O)CC`, the outcome was “inactive”. In the case of `Nc1ccc(Cl)cc1`, the outcome is reported as “inactive”. For `O=c1ssc(Cl)c1Cl`, the AC50 was 6.13 µM (active). With `N#Cc1cc([N+](=O)[O-])ccc1N` the outcome was “inactive”. `CCOP(=S)(OCC)SCn1nnc2ccccc2c1=O` was tested, and the AC50 was 20 µM (active). For `OCC(F)(F)OC(F)(F)C(F)(F)OC(F)(F)C(F)(F)OC(F)(F)F`, the AC50 was 46.3 µM (active) and 55.2 µM (active). `O=[N+]([O-])c1ccc(Cl)c(Cl)c1` was tested, and the outcome was “inactive”. In the case of `c1cc2c3c(cccc3c1)CC2`, the outcome is reported as “inactive”. In the case of `c1ccc(OP(Oc2ccccc2)Oc2ccccc2)cc1`, the outcome is reported as “inactive”. `CCC(C)(C)c1ccc(O)cc1` was tested, and the outcome was “inactive”. For `OCC1CO1` (stereo not given), the outcome was “inactive”. `O=C(O)C(F)(F)OC(F)(F)C(F)(F)OC(F)(F)F` was tested, and the outcome was “inactive”. In the case of `CCOS(=O)(=O)OCC`, the outcome is reported as “inactive”. `O=P(OCC(Br)CBr)(OCC(Br)CBr)OCC(Br)CBr` (stereo not given) was tested, and the AC50 was 17.4 µM (active). For `O=S1(=O)OCC2C(CO1)C1(Cl)C(Cl)=C(Cl)C2(Cl)C1(Cl)Cl` (stereo not given), the outcome was “inactive”. With `CC(C)(C)c1ccc(O)cc1` the outcome was “inactive”. With `O=C(O)C=CC(F)(C(F)(F)F)C(F)(F)F` the outcome was “inactive”. In the case of `Cc1ccc([N+](=O)[O-])cc1C`, the outcome is reported as “inactive”. With `O=C(O)C(Cl)Cl` the outcome was “inactive”. For `COP(=O)(O)OC`, the outcome was “inactive”. With `Cc1ccc2c(c1N)C(=O)c1ccccc1C2=O` the outcome was “inactive”. `CCCCOCCOP(=O)(OCCOCCCC)OCCOCCCC` was tested, and the outcome was “inactive”. With `O=S(=O)(F)C(F)(F)C(F)(F)C(F)(F)C(F)(F)C(F)(F)C(F)(F)C(F)(F)C(F)(F)F` the outcome was “inactive”. For `[N-]=[N+]=[N-]`, the outcome was “inactive”.
